In PubChem BioAssay (NCI):
This is part of a sample that, as a whole, favours compounds with a hit. Of some 83,000 tested, about 20% had one in any assay.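 The test compound was applied at a single concentration to cells in 96-well plates for 48 hours, and percent growth was recorded.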 Values without a mark were called inactive. Active and inactive are the calls of the source. The calls were made as follows: active = growth percent below 10; inactive = the rest.

Each molecule was assayed on HCT-15 colon (assay: NCI-60 one-dose screen, 48 h (100 = growth as untreated, 0 = no growth, -100 = all killed)). Conditions: 10 µM unless noted.
Cc1cc2c(cc1C)[n+](Cc1ccc3ccccc3n1)cn2Cc1ccc2ccccc2n1 was tested, and the growth was 66.2%.
For CCOC(=O)c1sc(NC(=O)COc2cccc(/C=C3\Cc4ccc(Cl)cc4C3=O)c2)nc1C, the growth was 97.4%.
Work on COc1ccc(/C=C/C(=O)c2cccc(NS(C)(=O)=O)c2)cc1 yielded a growth of 67.5%.
With CCOc1cc(/C=C/C(=O)CC(=O)/C=C/c2ccc(OC(=O)CNCCN(CC)CC)c(OCC)c2)ccc1OC(=O)CNCCN(CC)CC the growth was -59.1% (active).
CC[C@@H](c1ccc(O)c(O)c1)[C@@H](CC)c1ccc(O)c(O)c1 was tested, and the growth was 58.1%.
With CCCCCc1c(C)[nH]c(/C=C2\N=C(c3ccc[nH]3)C=C2Oc2ccc(Cl)cc2)c1C the growth was -26.6% [100 µM] (active).
For O=C(O)C1CCN(S(=O)(=O)c2ccc(-c3ccccc3)cc2)CC1, the growth was 107%.
With CCCCCN1C(=O)CCC1=O the growth was 106%.
O=C(O)c1ccc(CNS(=O)(=O)c2ccc3ccccc3c2)cc1 gave a growth of 104%.
COc1cc(-c2nc3sc4c(c3c(=O)[nH]2)CCCCCC4)cc(OC)c1OC showed a growth of 24.8%.
With C/C(=C\CCc1ccoc1)CC/C=C(\C)CCCNc1ccc(F)cc1 the growth was 93.3%.
With COc1ccc2nc(N/N=C(\C)c3ccccn3)cc(C)c2c1 the growth was -48.5% (active).
C/C(=C\CCc1ccoc1)CC/C=C(\C)CCCC1COC(=O)C1 (stereo unspecified) was tested, and the growth was 99.2%.
Molecule O=C(CNC(=O)c1cccc2ccccc12)Nc1ccccc1Cc1ccccc1 has a growth of 28% [5 µM].
In the case of NS(=O)(=O)c1ccc(-n2ncc3c(NC4CCCCC4)ncnc32)cc1, the growth is reported as 86.4%.
Molecule COc1cc(/C=C/C(=O)CC(=O)/C=C/c2ccc(OC(=O)CCNC34CC5CC(CC(C5)C3)C4)c(OC)c2)ccc1OC(=O)CCNC12CC3CC(CC(C3)C1)C2 has a growth of 46.9%.
With C/C(=C\CCc1ccoc1)CC/C=C(\C)CCCN1CCSCC1 the growth was 43.3%.
In the case of COC(=O)[C@H]1[C@H]2C[C@@H]3c4[nH]c5cc(OC)ccc5c4CCN3C[C@H]2C[C@@H](OC(=O)/C=C/c2cc(OC)c(OC)c(OC)c2)[C@@H]1OC, the growth is reported as 39.9%.
For Cc1c2oc3c(C)ccc(C(=O)OC(C)C4NC(=O)C(C(C)C)N(C)C(=O)CN(C)C(=O)C5CCCN5C(=O)C(C(C)C)NC4=O)c3nc-2c(C(=O)OC(C)C2NC(=O)C(C(C)C)N(C)C(=O)CN(C)C(=O)C3CCCN3C(=O)C(C(C)C)NC2=O)c(N)c1=O (stereo unspecified), the growth was 7.36% (active).
Work on CC(C)=CCCC(C)c1ccc(C)c2c1OCN(CC1CCNCC1)C2 (stereo unspecified) yielded a growth of 39.8%.
In the case of Oc1ccccc1/C=N/N1CCCCCC1, the growth is reported as 93.7%.
CC[n+]1c(/C=C/c2ccc(N3CCCC3)cc2)cccc1/C=C/c1ccc(N2CCCC2)cc1 was tested, and the growth was -85.7% (active).
Molecule O=C1Nc2ccc(C(=O)O)c(O)c2C1=O has a growth of 110%.
With CSc1nc2nc3c(c(-c4ccc(C)cc4)c2c(=O)[nH]1)CN(C)C/C3=C\c1ccc(C)cc1 the growth was 116%.
For O=C(/C=C/c1cccc(O)c1)c1cccc(-n2cc(-c3ccccc3)[nH]c2=O)c1, the growth was -18.9% (active).
O=[N+]([O-])c1cc([N+](=O)[O-])c(N2CCCC2)cc1NN=C(c1ccc(O)cc1)c1ccc(O)cc1 showed a growth of 46.9%.
Work on CC1=C([Se]CC(OC(=O)[C@@H](CSSC(C)(C)C)NC(=O)C(C)(C)C)C(=O)NCCCCCC(=O)OCc2ccccc2)C(=O)c2ccccc2C1=O (stereo partly specified) yielded a growth of 20.4%.
Molecule C[N+]1(C)C2CC[C@@H]1CC(OC(=O)C(O)c1ccccc1)C2 (stereo partly specified) has a growth of 105%.
In the case of O=C(O)CNC(=O)C1(N2C(=O)c3ccccc3C2=O)CCCC1, the growth is reported as 106%.
c1ccc(COc2ccc(Nc3ncnc4c3cnn4-c3ccccc3)cc2)cc1 gave a growth of 72.4%.
In the case of Nc1ccccc1-c1ccn[nH]1, the growth is reported as 85.2%.
In the case of C/C(=C\CCc1ccoc1)CC/C=C(\C)CCCN1CCOCC1, the growth is reported as 23.8%.
Molecule O=C(NC1CCCCC1)c1ccc(Nc2ncnc3c2cnn3-c2ccccc2)cc1 has a growth of 66.6%.
Cc1ccc(-c2csc(N)n2)cc1 showed a growth of 99.9%.
With COC(=O)C1(NC(=O)CNC(=O)OCc2ccccc2)CCCC1 the growth was 103%.
Work on C[C@]12CC[C@H](O)CC1=CC[C@@H]1[C@@H]2CC[C@]2(C)C(c3cccnc3)=CC[C@@H]12 yielded a growth of 56.8%.
